Source: PubChem (NMMLSC)
The list is not random: actives were taken first. Their share in the collection is about 1.2%.
RGS8-Gao reg – regulators of human RGS8-Galphao interaction; P09471; multiplexed bead flow cytometry, RGS8-Galphao binding; actives lie on both sides; response (percent of control binding), % at 10 µM; 220,000 compounds, 0.34% hits; AID 1423; in the data active = response below about 60% or above about 140%; inactive = in between;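 note: Galphao activated as the GDP aluminium fluoride complex binding bead-coupled RGS8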
Target sequence (P09471 whole entry, looked up): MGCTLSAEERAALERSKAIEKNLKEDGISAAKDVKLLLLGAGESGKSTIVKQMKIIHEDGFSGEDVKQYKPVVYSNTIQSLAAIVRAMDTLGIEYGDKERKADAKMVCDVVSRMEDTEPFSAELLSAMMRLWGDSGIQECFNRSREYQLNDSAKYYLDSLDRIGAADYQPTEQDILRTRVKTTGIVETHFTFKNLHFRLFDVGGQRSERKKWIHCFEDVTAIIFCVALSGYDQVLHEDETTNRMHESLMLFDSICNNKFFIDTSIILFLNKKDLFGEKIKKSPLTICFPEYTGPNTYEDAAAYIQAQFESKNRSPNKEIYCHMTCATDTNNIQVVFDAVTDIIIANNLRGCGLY
RGS16-Gao – regulators of human RGS16-Galphao interaction; O15492+P09471; bead-based flow cytometry RGS16-Galphao binding, fluorescence; actives lie on both sides; binding response (% of control), % at 10 µM; 220,000 compounds, 0.38% hits; AID 1441; call rule not given here;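 note: Galphao activated by GDP with aluminum fluoride before binding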
Target sequence (O15492 whole entry, looked up): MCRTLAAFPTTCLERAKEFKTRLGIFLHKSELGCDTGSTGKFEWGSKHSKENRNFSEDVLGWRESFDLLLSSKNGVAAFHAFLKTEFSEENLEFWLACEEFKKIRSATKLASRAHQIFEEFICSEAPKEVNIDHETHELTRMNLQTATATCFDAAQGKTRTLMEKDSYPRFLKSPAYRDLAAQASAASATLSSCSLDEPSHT
Target sequence (P09471 whole entry, looked up): as the sequence (P09471 whole entry, looked up) above
RGS4-Gao reg – modulates binding of RGS4 to human Galphao | Multiplexed bead flow cytometry; actives lie on both sides | binding response (% of control), % at 10 µM | 220,000 compounds, 0.33% hits; in the data active = binding response below about 49% or above about 150%; inactive = in between;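 note: fluorescent Galphao activated with aluminum fluoride binding bead-coupled RGS4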
Avidin fluor – compound fluoresces at 488/530 nm on avidin beads. fluorescence (KMESF) at 10 µM. compound fluorescence 488/530 nm, flow cytometry; active compounds read high. 220,000 compounds, 0.38% hits; in the data active = fluorescence above about 47
GSH bead fluor – GSH bead compound fluorescence profile; GSH beads flow cytometry, compound fluorescence 488/530 nm; active compounds read high; fluorescence (KMESF) at 10 µM; 190,000 compounds, 0.25% hits; in the data active = fluorescence above about 89;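 note: glutathione beads carrying GST-tagged Bcl family fusion proteins plus one bare bead set; values are compound well signal with DMSO vehicle wells as background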
RGS7-Gao reg – human RGS7-Galphao interaction regulation; P09471; Multiplexed bead flow cytometry, RGS7-Galphao binding; actives lie on both sides; binding response (% of control), % at 10 µM; 220,000 compounds, 0.35% hits; in the data active = binding response below about 49% or above about 150%; inconclusive = no clear call, values can overlap the other calls; inactive = in between;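 note: fluorescent Galphao held in activated GDP-AlF4 state binding bead-coupled RGS7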
* = called active by the depositor; ? = inconclusive; / = no result shown; [ ] = dose if it differs, or a comment.

SMILES | RGS8-Gao reg | RGS16-Gao | RGS4-Gao reg | Avidin fluor | GSH bead fluor | RGS7-Gao reg
CCC(=O)N1CCc2cc(S(=O)(=O)NC(Cc3ccccc3)C(=O)NC3CCCCC3)ccc21 (configuration not stated) | 106.7 | 105.0 | 104.1 | 13 | 22 | 104.4
O=C(c1cc2c(s1)CCCC2)N1CCN(S(=O)(=O)c2ccccc2C(F)(F)F)CC1 | 111.9 | 135.0 | 104.0 | 11 | 8 | 103.2
CN(Cc1cn(C)nc1-c1ccccc1F)CC1CCN(Cc2ccccc2)CC1 | 100.4 | 100.2 | 96.8 | 4 | / | ?
CN(C)/C=C/C(=O)c1cnc(-c2ccccc2)s1 | 104.5 | 108.7 | 103.0 | 24 | 10 | 102.1
CC1(C)CC(=O)C=C(Nc2ccccc2F)C1 | 102.7 | 107.2 | 105.9 | 8 | 267* | 101.3
COc1ccc(NC(=O)CN2CCN(CC(=O)Nc3ccc4c(c3)OCO4)CC2)cc1 | 97.9 | 98.9 | 94.1 | 4 | 35 | 95.6
O=C(C[n+]1cccc(CO)c1)Nc1nc2ccccc2s1 | 99.7 | 103.6 | 103.0 | 10 | 14 | 101.5
COc1ccc(Cn2c(=O)[nH]c3cc(C(=O)NCCCOC(C)C)ccc3c2=O)cc1 | 101.2 | 104.0 | 97.8 | 10 | 26 | 99.0
CCC1(CC)Cc2ccccc2C(N)=C1C#N | 102.4 | 101.4 | 102.3 | 63* | 27 | 111.9
Cc1cc(C)n(C(=O)c2c([N+](=O)[O-])c(C)nn2C)n1 | 99.2 | 97.9 | 92.6 | 6 | 150* | 96.3
Cc1oc2c(O)c(O)ccc2c(=O)c1-c1cnn(-c2ccccc2)c1 | 66.7 | 35.2 | 42.5* | 11 | 4 | 46.4*
Cc1cc(C)n(-c2c(C)[nH]c3ccccc23)n1 | 96.6 | 94.3 | 94.9 | 9 | 14 | 99.1
Cc1oc(C)c2c(=O)ccc3c(c12)OC(N)=C(C#N)C3c1ccccc1 (configuration not stated) | 104.3 | 104.2 | 101.5 | 6 | 585* | 104.8
Cc1ccc(C)c(OCC(=O)N/N=C/c2c(C)nn(-c3ccccc3)c2Cl)c1 | 99.6 | 105.2 | 105.4 | 56* | 14 | 109.1
Cc1cc(N2CCOCC2)c2c(N)c(C)cc(C)c2n1 | 99.2 | 102.9 | 106.4 | 61* | 26 | 148.3
CCOc1ccc2nc(Nc3nc(CSc4nnnn4-c4ccccc4)cc(=O)[nH]3)nc(C)c2c1 | 103.5 | 106.5 | 102.6 | 6 | 23 | 103.7
Cc1c(Cl)cccc1NC(=O)C1Cc2ccccc2CN1C(=O)c1ccccc1 (configuration not stated) | 99.4 | 95.7 | 99.3 | 14 | 19 | 96.9
COc1ccc(N(CC(=O)Nc2cc(C)on2)S(=O)(=O)c2ccc(Cl)cc2)cc1 | 104.6 | 108.0 | 113.0 | 4 | 250* | 107.4
O=c1c(Cc2ccccc2)c(O)ccn1CCc1cnc[nH]1 | 98.6 | 98.6 | 98.9 | 8 | 24 | 102.2
COc1cc(-c2csc(N3CCOCC3)n2)cc(OC)c1OC | 100.7 | 104.7 | 102.3 | 7 | 263* | 101.9
Cc1cnc(C(=O)OCc2ccc(COC(=O)c3cnc(C)cn3)cc2)cn1 | 100.2 | 92.6 | 103.9 | 69* | 7 | ?
O=S(=O)(NC(=S)NC1CCCCC1)c1ccc(Br)cc1 | 96.7 | 95.4 | 96.0 | 11 | 14 | 86.0
CCCCC1C(C#N)=C(C)NC2=C1C(=O)CC(C)(C)C2 (configuration not stated) | 103.3 | 103.6 | 100.2 | 6 | 253* | 103.0
CCCCCCc1cc2cc(-c3nnc(-c4ccccc4OC)o3)c(=O)oc2cc1O | 101.5 | 108.5 | 88.0 | 5 | 248* | 92.7
Cc1ccc(NC(=O)CN2C(=O)N/C(=C/c3cc(C)n(-c4ccc(C(=O)O)cc4)c3C)C2=O)cc1 | 99.4 | 100.2 | 103.0 | 10 | 19 | 99.9
SMILES | RGS8-Gao reg | RGS16-Gao | RGS4-Gao reg | Avidin fluor | GSH bead fluor | RGS7-Gao reg
O=C(NC(=S)N(CC1CCC1)CC1CCCO1)c1cccc([N+](=O)[O-])c1 (configuration not stated) | 100.1 | 100.9 | 100.1 | 10 | 11 | 99.8
Cc1cccc(OCCCn2c(CO)nc3ccccc32)c1 | 100.5 | 99.2 | 101.5 | 6 | / | ?
Cc1cc2cc(C)c3nnc(SCC(=O)N4CCCc5ccccc54)n3c2cc1C | 84.7 | 87.0 | 86.3 | 12 | 31 | 87.0
CNC(=O)CCC(=O)Nc1ccc(C)cc1 | 99.0 | 97.1 | 94.9 | 9 | 19 | 94.4
CSc1ccccc1NC(=O)CN(C)CC(=O)Nc1c(F)cccc1F | 103.3 | 105.5 | 131.8 | 58* | 11 | 120.8
Cc1nc(N2CCC(C)CC2)c2nnn(Cc3ccccc3)c2n1 | 84.4 | 37.6 | 82.3 | 4 | 89* | 83.8
CCCSc1nc2c(cnn2-c2ccccc2)c(=O)n1N | 97.2 | 99.0 | 98.5 | 7 | / | ?
O=C(/C=C/c1ccc(F)cc1)N1CC[C@@]2(O)CCCC[C@H]2C1 | 106.7 | 108.6 | 103.3 | / | / | ?
c1ccc(-c2ccccc2OCCCN2CCOCC2)cc1 | 98.2 | 94.5 | 98.7 | 24 | 23 | 103.2
Cc1cnc2cc(Cl)ccc2c1SCC(=O)O | 96.6 | 99.2 | 93.4 | 6 | / | ?
O=[N+]([O-])c1ccc(/C=C/C2=NN(c3ccccc3)C(c3ccco3)C2)cc1 (configuration not stated) | 111.2 | 222.8*[activator] | 285.4*[activator] | 186* | 83 | 246.4*[activator]
CC1=C([N+](=O)[O-])C(c2ccccc2C(F)(F)F)NC(=O)N1C (configuration not stated) | 100.4 | 100.7 | 104.1 | 8 | / | ?
O=C(COc1ccc(Cl)cc1Cl)N/N=C1\CCCc2ccccc21 | 23.1* | 5.2 | 33.9* | 2 | 27 | 26.6*
O=C(O)c1cc(-c2cccnc2)nn1-c1ccccn1 | 99.0 | 106.0 | 99.0 | 7 | 260* | 99.8
Cc1cc(OCC(=O)c2cccc(C(F)(F)F)c2)n2cnnc2n1 | 100.0 | 97.2 | 93.8 | 7 | / | ?
O=C1C2CCCN2C(c2cccc(Br)c2)N1c1ccc(F)cc1 (configuration not stated) | 100.8 | 103.7 | 100.9 | 48* | 16 | 113.3
CCOC(=O)c1c(NC(=O)COC)sc(C)c1C | 109.1 | 109.1 | 110.5 | 6 | 126* | 107.5
CC1=CCC(C(=O)O)C(C(=O)Nc2nc3ccc(S(C)(=O)=O)cc3s2)C1 (configuration not stated) | 100.5 | 99.9 | 100.1 | 7 | 92* | 100.5
Cc1nc2ccccc2nc1N/N=C/c1ccc(O)cc1 | 99.3 | 96.5 | 97.2 | 7 | / | ?
COc1c(N2CCN(C(=S)NCc3ccccc3)C(C)C2)c(F)cc2c(=O)c(C(=O)O)cn(C3CC3)c12 (configuration not stated) | 103.2 | 102.5 | 104.7 | 55* | 35 | 110.2
Cc1onc(-c2ccccc2)c1C(=O)OCC(=O)Nc1ccc2c(c1)OCO2 | 102.1 | 109.1 | 111.0 | 18 | 8 | 99.5
Cn1c(Cc2ccccc2)nnc1SCC(=O)Nc1ccc2c(c1)OCCO2 | 100.4 | 100.4 | 96.8 | 8 | 255* | 97.2
C=CCNC(=O)NC(=O)COC(=O)CNS(=O)(=O)c1ccc(F)c(F)c1F | 100.7 | 100.2 | 99.3 | 8 | 16 | ?
